Compound in this assay: CC(C)c1cccc(C(C)C)c1N1C(=O)c2ccc(O)cc2C1=O
The assay can be described thus: BioMAP readout fold decrease vs vehicle (vehicle/treated); higher = stronger decrease of the readout vs vehicle (values <1 mean increase). Here is the method: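 BioSeek BioMAP human primary cell (co-)culture systems (3C, 4H, LPS, SAg, BE3C, CASM3C, hDFCGF, KF3CT) treated with 5HPP-33 at 1.48, 4.44, 13.3 and 40 µM. Read-outs are protein levels by ELISA, proliferation and SRB total protein. Duplicate rows per assay are averaged as replicates. Tested in ToxCast Phase II for this study; exposure time not stated.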

± gives the standard deviation of the averaged measurements.
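Note: Co-cultures of keratinocytes, bronchial epithelial and smooth muscle cells, fibroblasts, HUVECs and PBMCs under stimuli like LPS, TNF-α, IFN-γ, IL-1β, TGF-β or EGF, SRB reflecting cytotoxicity.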

For the target LPS_TissueFactor, the “BioMAP readout fold decrease” value worked out at 0.905 ± 0.021 (1.48 µM), 0.9505 ± 0.0063 (4.44 µM), 1.04 ± 0.02 (13.3 µM) and 1.21 ± 0.024 (40 µM).
CASM3C_TissueFactor: the “BioMAP readout fold decrease” value is, setting by setting: (1.48 µM) 1.0008 ± 0.00028; (4.44 µM) 1.023 ± 0.0054; (13.3 µM) 1.04 ± 0.026; (40 µM) 1.22 ± 0.015.
Take BE3C_MMP1: the “BioMAP readout fold decrease” value amounted to 1.073 ± 0.0092 (1.48 µM), 1.01 ± 0.017 (4.44 µM), 0.9184 ± 0.0038 (13.3 µM) and 0.854 ± 0.0042 (40 µM).
As to LPS_CD40, the “BioMAP readout fold decrease” value (1.48 µM) was 1.33 ± 0.17, the “BioMAP readout fold decrease” value (4.44 µM) stood at 1.67 ± 0.1, the “BioMAP readout fold decrease” value (13.3 µM) was 2.699 ± 0.02 and the “BioMAP readout fold decrease” value (40 µM) worked out at 4.12 ± 0.32.
As to LPS_TNFa, the “BioMAP readout fold decrease” value (1.48 µM) came out at 0.955 ± 0.077, the “BioMAP readout fold decrease” value (4.44 µM) came out at 0.923 ± 0.036, the “BioMAP readout fold decrease” value (13.3 µM) turned out to be 1.26 ± 0.13 and the “BioMAP readout fold decrease” value (40 µM) was 1.56 ± 0.35.
Take CASM3C_SAA: the “BioMAP readout fold decrease” value reads like this: (1.48 µM) 1.02 ± 0.09; (4.44 µM) 1.12 ± 0.018; (13.3 µM) 1.094 ± 0.0048; (40 µM) 1.72 ± 0.1.
As to CASM3C_SRB, the “BioMAP readout fold decrease” value came out at 1.022 ± 0.0094 (1.48 µM), 1.1 ± 0.012 (4.44 µM), 1.07 ± 0.023 (13.3 µM) and 1.41 ± 0.047 (40 µM).
The matching figures for LPS_Eselectin: 1.07 ± 0.019, 1.17 ± 0.034, 1.24 ± 0.012 and 1.91 ± 0.12.
The matching figures for BE3C_IP10: 1.1 ± 0.12, 1.15 ± 0.0028, 1.65 ± 0.029 and 3.38 ± 0.11.
For hDFCGF_MMP1, the “BioMAP readout fold decrease” value amounted to 0.956 ± 0.05 (1.48 µM), 0.93304 ± 0.00091 (4.44 µM), 0.85 ± 0.0086 (13.3 µM) and 1.09 ± 0.13 (40 µM).

(Values after the supplement of paper PMC3616981.)
